Rows were chosen to be rich in hits. Some 2.9% of all compounds tested hit in one or more screens of this group.
PAFAH1B2 FP inh – PAFAH1B2 enzyme inhibitors, primary screen, biochemical, fluorescence polarization, human. recombinant PAFAH1B2, FP-rhodamine activity probe. inhibition, % at 3.39 µM. hit rate 1.2% among 340,000. AID 492953, 2010;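 active = inhibition above the mean of all tested compounds plus 3 SD, cut at about 24% in these data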;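 note: 0% = enzyme with DMSO and 100% = wells lacking PAFAH1B2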
Target sequence (P68402 whole entry, looked up): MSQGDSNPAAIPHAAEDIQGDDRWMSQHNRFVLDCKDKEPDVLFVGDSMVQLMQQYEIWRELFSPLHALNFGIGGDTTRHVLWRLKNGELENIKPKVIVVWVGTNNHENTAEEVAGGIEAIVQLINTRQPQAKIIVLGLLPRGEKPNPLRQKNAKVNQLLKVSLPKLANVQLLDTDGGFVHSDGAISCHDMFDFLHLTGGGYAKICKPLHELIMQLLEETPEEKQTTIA
EBNA-1 inhibitor – EBNA-1 DNA-binding inhibitors, primary screen, biochemical, fluorescence polarization | inhibition, % at 14.8 µM | hit rate 0.34% among 300,000 | AID 1950, 2009; in the data active = inhibition above about 28%
rCAG binder – binders of r(CAG) RNA repeats, primary screen, biochemical, fluorescence | r(CAG) RNA repeat, TO-PRO-1 dye displacement fluorescence | inhibition, % at 3 µM | hit rate 1.3% among 370,000;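 active = inhibition above the plate cutoff, the mean of all test compounds on that plate plus 3 SD, cut at about 35% in these data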;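 note: 0% = DMSO alone and 100% = 100 µM mitoxantrone as full dye displacement; higher means more dye released from RNA so lower well fluorescence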
PAFAH1B3 FP inh – PAFAH1B3 enzyme inhibitors, primary screen, biochemical, fluorescence polarization, human; hit rate 0.28% among 340,000; inhibition, % at 3.39 µM; Platelet-activating factor acetylhydrolase IB subunit alpha1 (Homo sapiens), Q15102; recombinant PAFAH1B3, FP-rhodamine probe;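 active = inhibition above the screen-wide average of all tested compounds plus 3 SD, cut at about 25% in these data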;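 note: 0% = enzyme with DMSO only and 100% = wells lacking PAFAH1B3 protein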
Target sequence (Q15102 whole entry, looked up): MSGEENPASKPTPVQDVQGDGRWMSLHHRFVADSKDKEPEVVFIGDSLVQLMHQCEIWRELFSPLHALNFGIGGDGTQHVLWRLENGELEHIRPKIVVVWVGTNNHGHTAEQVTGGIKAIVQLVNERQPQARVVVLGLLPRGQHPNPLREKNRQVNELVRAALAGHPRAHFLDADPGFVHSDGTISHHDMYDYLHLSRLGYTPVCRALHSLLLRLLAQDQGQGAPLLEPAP
ZTA counter – blocks Epstein-Barr virus ZTA, an EBNA-1 counter-screen; P03206; ZTA-DNA binding, fluorescence polarization; inhibition, % at 11 µM; hit rate 0.15% among 320,000; AID 2234; in the data active = inhibition above about 33%
PAFAH2 FP inh – PAFAH2 enzyme inhibitors, primary screen, biochemical, fluorescence polarization, human; AID 492956, 2010; Platelet-activating factor acetylhydrolase 2, cytoplasmic (Homo sapiens), Q99487; hit rate 0.99% among 340,000; inhibition, % at 3.39 µM; recombinant PAFAH2, FP-rhodamine activity probe;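 active = inhibition above the mean over all tested compounds plus 3 SD, cut at about 30% in these data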;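 note: inhibitors block probe labeling of enzyme so polarization drops; 0% = enzyme with DMSO and 100% = wells lacking PAFAH2 protein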
Zta DNA confirm – EBV Zta binding to ZRE DNA, inhibitors, confirmation, biochemical, fluorescence polarization, triplicate; shares compounds with ZTA counter; inhibition, % at 11.1 µM; hit rate 30% among 320; AID 2361, 2010;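 active = mean inhibition across triplicate runs above the hit threshold derived for the original primary screen, cut at about 33% in these data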;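 note: 0% = Zta with DMSO and 100% = wells lacking Zta protein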
EBNA1 counter – EBNA-1 DNA-binding inhibition, counter-screen for ZTA inhibitor project, biochemical, fluorescence polarization. shares compounds with ZTA counter. inhibition, % at 14.8 µM. 320 tested, under 10 active; call rule not given here
* marks the source's active call; other numbers are inactive results; / = no result given.

SMILES	PAFAH1B2 FP inh	EBNA-1 inhibitor	rCAG binder	PAFAH1B3 FP inh	ZTA counter	PAFAH2 FP inh	Zta DNA confirm	EBNA1 counter
CCn1c(COc2cccc(C)c2)nnc1SCC(=O)Nc1cccc(C(=O)O)c1	-3	-4	-1	8	-7	1	/	/
O=[N+]([O-])c1cccc(NCCCN2CCC(C(O)(c3ccccc3)c3ccccc3)CC2)c1	/	/	4	/	/	/	/	/
O[C@@H](Cc1ccccc1)[C@@H](/C=C/c1ccccc1)NCCc1ccccc1	/	/	3	/	/	/	/	/
CCC(=O)N[C@H]1C[C@@H]2O[C@@H](CO)CC[C@@H]2O[C@@H]1CCc1ccc(-c2cccc(OC)c2)cc1	/	/	5	/	/	/	/	/
C#CCOCCOCCOCCNc1nc(N2CCN(C(=O)CCCCCCCCCCNC(=O)[C@H](CCCCN)n3cc(C)nn3)CC2)nc(N2CCN(C(=O)CCCCCCCCCCNC(=O)[C@H](CCCN=C(N)N)n3cc(C[C@@H](C)CC)nn3)CC2)n1	/	-2	/	/	51*	/	47*	-3
CC(C(=O)OCC(=O)c1ccc(Br)cc1)N1C(=O)C2C3C=CC(C3)C2C1=O (stereo unspecified)	16	-2	-2	-6	36*	-1	-8	-6
Cc1ccc(C(C(=O)NC2CCCC2)N(Cc2ccc3c(c2)OCO3)C(=O)c2snc(C(N)=O)c2N)cc1 (stereo unspecified)	2	5	-3	5	57*	-4	1	-9
CN(C)/C=C(\C#N)C(=O)N/N=C(\CC(=O)C(F)(F)F)c1ccco1	-4	2	4	11	-8	0	/	/
CCCC(=O)Nc1ccc2oc(-c3cccnc3)nc2c1	4	-7	6	9	45*	3	2	-5
COc1ccc(N2CCN(CCNS(=O)(=O)c3ccc(Br)s3)CC2)cc1	/	/	1	/	/	/	/	/
COC(=O)c1ccc(NC(=O)c2ccc(NC(=O)c3ccco3)cc2)cc1	-5	7	-4	-8	39*	-9	49*	23
CCN(CC)CCOC(=O)c1ccc(N/C=C(/C#N)c2nc(-c3ccc(OC)c(OC)c3)cs2)cc1	-1	2	17	-4	74*	-3	51*	20
C#CCOCCOCCOCCNc1nc(N2CCN(C(=O)CCCCCCCCCCNC(=O)[C@H](CCCCN)n3cc(C[C@@H](C)CC)nn3)CC2)nc(N2CCN(C(=O)CCCCCCCCCCNC(=O)[C@@H]([C@H](C)O)n3cc(C)nn3)CC2)n1	-1	-1	/	2	50*	5	33	-8
Nc1nc(Nc2ccccc2F)sc1C(=O)c1ccccc1	2	-8	2	-1	52*	-8	6	-6
Cc1ccc(S(=O)(=O)Nc2ccc3c(c2)n(C)c(=O)n3C)c(C)c1	4	0	-2	3	-8	8	/	/
COc1cccc(-n2cc(C(=O)NC(C)C)c3ccccc3c2=O)c1	-2	-7	-4	9	155*	0	4	3
COc1ccc(C(=O)N(C)CCCC2CCCC2)cc1OC1CCN(C(C)C)CC1	-6	8	-12	2	34*	-7	-3	-10
CCCCCn1nnnc1C1(C)CCCC(=O)N1Cc1ccco1 (stereo unspecified)	/	/	2	/	/	/	/	/
O=C(Nc1ncccc1O)c1cccc(S(=O)(=O)N2CCCc3ccccc32)c1	21	-3	4	-2	2	25	/	/
CC1CCCC/C1=N\NC(=S)Nc1ccccc1 (stereo unspecified)	2	1	-2	1	13	2	/	/
CC(=O)Oc1cc2c(s1)CCN(C(C(=O)C1CC1)c1ccccc1F)C2 (stereo unspecified)	/	/	17	/	/	/	/	/
CC(C)c1ccc(NC(=O)Nc2nc(C(N)C(C)C)cs2)cc1 (stereo unspecified)	/	/	31	/	/	/	/	/
Cc1nc2c(-c3ccc(F)cc3)cnn2c(N)c1-c1ccc(F)cc1	-1	-1	0	8	38*	0	-2	-12
Cc1ccc(Cl)cc1Nc1nc(-c2sc(NC(=O)c3ccco3)nc2C)cs1	1	10	30	3	4	-11	/	/
O=C(Nc1cc(S(=O)(=O)N2CCOCC2)ccc1N1CCOCC1)c1ccc(Cl)nc1	0	7	-2	-3	34*	-1	5	5
COc1ccc(-n2nnnc2SCC(=O)c2cccc(OC)c2)cc1	3	11	5	4	14	0	/	/

Screening data: PubChem, The Scripps Research Institute Molecular Screening Center
